Assay results as given in PubChem BioAssay (NCATS).
A number with no mark means an inactive call. Records with an inconclusive call do not appear. Activity calls are given as the source filed them. Unless noted, calls come from the whole dose curve; as a rule, active = well fitted curve in the direction sought with a large enough effect; inconclusive = small, poorly fitted or top-dose-only effect, or another doubt; inactive = no such curve, though single readings can be large; an effect the other way counts as inactive or inconclusive.

Key:
[1] = target: Nuclear receptor subfamily 1 group I member 2 (Rattus norvegicus) (UniProt Q9R1A7); assay: qHTS assay for small molecule activators of the rat pregnane X receptor (rPXR) signaling pathway (AID 651751; call rule not given here; note: 0% is about no effect); conditions: rPXR reporter cells, luciferase (One-Glo), 24 h
Nuclear receptor subfamily 1 group I member 2 (Rattus norvegicus), sequence (Q9R1A7 whole entry, looked up): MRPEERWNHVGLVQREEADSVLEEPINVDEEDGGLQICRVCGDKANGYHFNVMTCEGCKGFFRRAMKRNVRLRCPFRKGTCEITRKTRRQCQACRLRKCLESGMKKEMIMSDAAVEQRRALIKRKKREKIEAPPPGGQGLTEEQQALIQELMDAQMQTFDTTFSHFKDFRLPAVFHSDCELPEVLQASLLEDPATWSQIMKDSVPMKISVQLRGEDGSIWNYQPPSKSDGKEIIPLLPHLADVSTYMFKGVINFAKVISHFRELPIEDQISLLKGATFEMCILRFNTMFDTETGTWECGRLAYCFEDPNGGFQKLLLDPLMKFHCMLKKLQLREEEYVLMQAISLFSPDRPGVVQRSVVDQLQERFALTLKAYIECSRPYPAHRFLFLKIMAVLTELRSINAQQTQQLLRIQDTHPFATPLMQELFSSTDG

[2] = qHTS assay for small molecule activators of the human pregnane X receptor (PXR) signaling pathway (AID 720659; call rule not given here; note: 0% is about no effect); conditions: DPX-2 HepG2 CYP3A4-luciferase, 24 h; series mostly up to 92.3 µM
[3] = qHTS assay to identify inhibitors of the type 1 interferon - major histocompatibility complex class I in skeletal muscle: Counter screen cell viability and HiBit confirmation (AID 1347412); conditions: iHSKM muscle cells + IFN-b, HiBiT or CellTiter-Glo, 24 h; for activity change, negative = inhibition: at 45.9 µM (top of the series); note: potency is the fitted concentration of half-maximal effect; for activity change, negative = inhibition: % is set by controls: 0 for no effect and ±100 for the full control effect; for all read-outs here: nearly all actives have a fitted effect of over 60% in size
Method in brief: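 Human myoblast knock-in line, 4.0 ng/ml IFN-beta stimulation, 24 h compound treatment. Endpoints: HiBiT lytic luminescence (HLA-B level) and CellTiter Glo (ATP). Dosing 12 concentrations, 3-fold steps, 46 uM highest final.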

W2 = assay: qHTS profiling for inhibitors of Plasmodium falciparum proliferation (AID 504749); note: nearly all actives have a fitted effect of over 60% in size; note: potency is the fitted concentration of half-maximal effect; conditions: P. falciparum in erythrocytes, SYBR Green DNA, 72 h; series mostly up to 28.7 µM
Method in brief: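 Parasite proliferation within erythrocytes, 72 h exposure. Endpoint: SYBR Green I fluorescence after overnight lysis at room temperature. Controls: 0.29 uM artemisinin, DMSO.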

`C/C(=C\c1ccc(C(=O)O)cc1)c1ccc2c(c1)C(C)(C)CCC2(C)C` showed a max response [1] of 1.8%.

In the case of `CC(=O)C(C)=O`, the max response [1] is reported as -4.56% and the outcome [2] is reported as “inactive”.

For `Brc1c(Br)c(Br)c2[nH]cnc2c1Br`, the Potency ([3]; HiBiT) was 14 µM (active) and the activity change, negative = inhibition ([3]; Viability) was 3.14%.

With `CC(C)NC[C@H](O)COc1ccc(CC(N)=O)cc1` the Potency (W2) was “inactive”.

For `CCCCCCCCCCCCCCSCC(=O)O`, the max response [1] was 5.54% and the outcome [2] was “inactive”.

With `O=C1Cc2c([nH]c3ccc(Br)cc23)-c2ccccc2N1` the Potency ([3]; HiBiT) was 15.7 µM (active) and the activity change, negative = inhibition ([3]; Viability) was -21.6%.

For `CC(O)C(O)[C@H]1CNc2nc(N)[nH]c(=O)c2N1` (stereo partly specified), the Potency (W2) was “inactive”.

In the case of `c1ccc(C2CN3CCSC3=N2)cc1` (stereo unspecified), the Potency (W2) is reported as 1.51 µM (active).

For `CN1C2CCC1CC(OC(c1ccccc1)c1ccccc1)C2` (stereo unspecified), the Potency (W2) was 1.51 µM (active).

In the case of `C=C1C(=O)O[C@@H]2[C@H]3O[C@]3(C)CCC=C(C)CC[C@@H]12`, the Potency ([3]; HiBiT) is reported as 8.83 µM (active) and the activity change, negative = inhibition ([3]; Viability) is reported as 52.5%.

For `CCCCCCCCCCCCCCCCCCOC[C@H](COP(=O)([O-])OCC[N+](C)(C)C)OC`, the Potency (W2) was “inactive”.

Work on `CCCc1c(OCCCOc2ccc(OCC(=O)O)cc2)ccc(C(C)=O)c1O` yielded a max response [1] of -1.22%.

In the case of `O=c1[nH]c2cc(Cl)ccc2c(O)c1-c1ccc(Oc2ccccc2)cc1`, the Potency ([3]; HiBiT) is reported as 5.57 µM (active) and the activity change, negative = inhibition ([3]; Viability) is reported as -0.671%.

For `NC(=O)c1ccccc1`, the max response [1] was -1.26% and the outcome [2] was “inactive”.

With `CC[n+]1c(/C=C/C=C2/N(C)c3ccccc3C2(C)C)sc2ccccc21` the Potency ([3]; HiBiT) was 7.01 µM (active) and the Potency ([3]; Viability) was 9.91 µM (active).

With `CCCCCCCCCCCCCCC[C@H](O)[C@H](N)CO` the Potency (W2) was “inactive”.

In the case of `CCCc1c(-c2ccc(O)cc2)nn(-c2ccc(O)cc2)c1-c1ccc(O)cc1`, the max response [1] is reported as -3.52% and the outcome [2] is reported as “inactive”.
